Screening data deposited in PubChem BioAssay by Sanford-Burnham Center for Chemical Genomics.
In the library only some 3.1% were active in any assay of this set; here they are far more common.
Peg3 promoter: Peg3 promoter-driven luciferase inhibitors, primary screen, cell-based, HeLa, luciferase luminescence. HeLa PEG-Prom luciferase reporter, overnight. inhibition, % at 20 µM. 360,000 compounds, 1.7% hits;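 active = inhibition of at least 50% at 20 µM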
CF NFkB block: inhibitors of PAF-induced NF-kB signaling, primary screen, cell-based, GFP fluorescence, uHTS; inhibition, % at 5 µM; 360,000 compounds, 0.86% hits; KKLEB NF-kB-GFP reporter, GFP fluorescence overnight;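 active = at least 50% inhibition at 5 µM, scaled per plate between neutral and stimulator controls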;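 also: PAF is a Pseudomonas aeruginosa culture filtrate used as stimulus; plate controls were PAF-stimulated DMSO wells for no effect and unstimulated DMSO wells for full effect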
HIF-2a block: HIF-2a reporter inhibitors, primary screen, luminescence, 786-0 RCC cells. 786-0 RCC cells HIF-2a reporter, luciferase luminescence, overnight. inhibition, % at 18.8 µM. 360,000 compounds, 0.72% hits;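 active = inhibition of the luminescence signal of 40% or more relative to plate controls, in a single-dose primary screen at 18.75 µM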
PPC-1+TRAIL kill: compounds killing PPC-1 cancer cells with TRAIL present, primary screen, TRAIL potentiator project, ATPLite luminescence, uHTS; PPC-1 cells + TRAIL, ATPLite viability luminescence; cell killing (% activity), % at 4 µM or 5 µM; AID 1443, 2008; 220,000 compounds, 0.41% hits;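 active = cell killing above 50% in the first pass at 4 µM, then a duplicate retest at 5 µM averaging 50% or more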;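 also: plate controls were cells with TRAIL plus DMSO for no effect and medium-only wells lacking cells for full effect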
KKLEB tox: cytotoxicity in KKLEB CF airway cells, primary screen, cytotoxicity control for CF NF-kB inhibitor project, cell-based, uHTS, fluorescence assay plates; AID 602141, 2011; activity change (cytotoxicity), % at 5 µM; KKLEB CF airway cells viability, ATPlite luminescence, overnight; hits give low values; cells stimulated with P. aeruginosa culture filtrate; 360,000 compounds, 0.36% hits;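 active = corrected activity change at or below -50% at 5 µM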
C8 TRAIL sens: viability loss with TRAIL in NB7+C8 cells, primary screen, TRAIL sensitizer project, cell-based, ATPlite luminescence; 360,000 compounds, 1% hits; inhibition (viability loss, TRAIL sensitization), % at 10 µM;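 active = compounds causing at least 50% loss of cell viability in the single-dose screen, relative to plate controls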
CF NFkB conf: inhibitors of PAF-induced NF-kB signaling, retest, confirmation, cell-based, GFP fluorescence, single concentration; shares compounds with CF NFkB block; inhibition, % at 5 µM; 1,300 compounds, 64% hits; KKLEB CF airway cells, overnight; AID 602472, 2012; in the data active = inhibition above about 40%;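 also: stimulus PAF is a Pseudomonas aeruginosa filtrate and not platelet activating factor; plate controls were DMSO wells with stimulus for no effect and unstimulated DMSO wells for full effect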
Numbers without * were called inactive.

What do the screens show for `COc1ccc(C)cc1NC(=O)c1sc2ncn(CC(=O)N3CCCCC3)c(=O)c2c1C`?
Peg3 promoter: -26; CF NFkB block: -9; HIF-2a block: -1; KKLEB tox: 1; C8 TRAIL sens: 1

What do the screens show for `NC(=O)c1ccccc1NC(=O)c1ccccc1Cl`?
Peg3 promoter: -12; CF NFkB block: -8; HIF-2a block: -51; PPC-1+TRAIL kill: -7; KKLEB tox: 8; C8 TRAIL sens: 5

What do the screens show for `O=C(NCc1nc(-c2ccc(C(F)(F)F)cc2)no1)Nc1cc(Cl)cc(Cl)c1`?
Peg3 promoter: 52*; CF NFkB block: 55*; HIF-2a block: -17; PPC-1+TRAIL kill: 9; KKLEB tox: -30; C8 TRAIL sens: -1; CF NFkB conf: 50*

Results for CCCOc1c(Br)cc(C(=O)OCc2cc(=O)n3ccsc3n2)cc1OC ?
Peg3 promoter: 13; CF NFkB block: 58*; HIF-2a block: 8; KKLEB tox: 3; C8 TRAIL sens: 23; CF NFkB conf: 26

What do the screens show for `CN(C)CCCN(C(=O)CCSc1ccccc1)c1nc2cc3c(cc2s1)OCO3`?
Peg3 promoter: 91*; CF NFkB block: 56*; HIF-2a block: -5; PPC-1+TRAIL kill: 25; KKLEB tox: -15; C8 TRAIL sens: 1; CF NFkB conf: 49*

Results for CC(=O)Oc1c(Br)cc(N(C(C)=O)S(=O)(=O)c2ccccc2)c2ccccc12 ?
Peg3 promoter: -8; CF NFkB block: 88*; HIF-2a block: -3; KKLEB tox: -41; C8 TRAIL sens: 19; CF NFkB conf: 74*

What do the screens show for `CCOC(=O)N(C)C[C@H]1OCc2cnnn2CCCC(=O)N([C@H](C)CO)C[C@H]1C`?
Peg3 promoter: -9; CF NFkB block: 3; HIF-2a block: -5; KKLEB tox: 1; C8 TRAIL sens: -7

How did C=CCN1c2ccccc2Sc2cnccc21 do in these assays?
Peg3 promoter: 35; CF NFkB block: 80*; HIF-2a block: 5; KKLEB tox: -11; C8 TRAIL sens: -3; CF NFkB conf: 91*

What do the screens show for `CC(=O)Nc1ccc(C=NNC(=O)CCCC(=O)NN=Cc2ccc(NC(C)=O)cc2)cc1`?
Peg3 promoter: -3; CF NFkB block: 0; HIF-2a block: 17; KKLEB tox: 12; C8 TRAIL sens: 8

How did Cc1onc(-c2ccccc2)c1C(=O)OCC(=O)NC(C)c1ccc(Cl)cc1 (configuration not stated) do in these assays?
Peg3 promoter: 18; CF NFkB block: -3; HIF-2a block: 0; KKLEB tox: -35; C8 TRAIL sens: -7

Results for COc1cc(/C=N/NC(=O)c2cc(-c3cccn3C)n[nH]2)cc(OC)c1OC ?
Peg3 promoter: -34; CF NFkB block: -116; HIF-2a block: -37; PPC-1+TRAIL kill: -13; KKLEB tox: 19; C8 TRAIL sens: 21

How did CCOC(=O)c1sc(NC(=O)c2cccc(S(=O)(=O)N3CCc4ccccc43)c2)c(C#N)c1C do in these assays?
Peg3 promoter: 40; CF NFkB block: 61*; HIF-2a block: -16; PPC-1+TRAIL kill: 18; KKLEB tox: -32; C8 TRAIL sens: 46*; CF NFkB conf: 66*

What do the screens show for `C/C(=N\Nc1nc2ccccc2[nH]1)c1ccc2c(c1)OCO2`?
Peg3 promoter: -130; CF NFkB block: -13; HIF-2a block: -173; PPC-1+TRAIL kill: 4; KKLEB tox: -2; C8 TRAIL sens: 21

How did CCOc1ccccc1NC(=O)Nc1ccc2c(c1)OCO2 do in these assays?
Peg3 promoter: -108; CF NFkB block: 6; HIF-2a block: -146; KKLEB tox: 1; C8 TRAIL sens: -7

Results for COc1ccccc1N1CCN(CCCNC(=O)C2CCCN(c3ncnc4c3nc3n4CCCCC3)C2)CC1 (configuration not stated) ?
Peg3 promoter: 15; CF NFkB block: 4; HIF-2a block: 13; KKLEB tox: -11; C8 TRAIL sens: 14

How did Cc1cc(=O)c2c(N(C)C)cccc2[nH]1 do in these assays?
Peg3 promoter: -4; CF NFkB block: -25; HIF-2a block: -17; KKLEB tox: -3; C8 TRAIL sens: 10

How did O=C(OCC(=O)N1CCCC1=O)c1nc(Cl)c(Cl)c(Cl)c1Cl do in these assays?
Peg3 promoter: 82*; CF NFkB block: 60*; HIF-2a block: 8; KKLEB tox: 0; C8 TRAIL sens: 36; CF NFkB conf: -20

Results for O=c1cc(-c2ccccc2Cl)oc2cc(O)cc(O)c12 ?
Peg3 promoter: -233; CF NFkB block: 66*; HIF-2a block: -128; PPC-1+TRAIL kill: -10; KKLEB tox: -1; C8 TRAIL sens: -7; CF NFkB conf: 77*

How did CC(=O)Nc1nc(C)c(-c2csc(Nc3cccc(C(C)=O)c3)n2)s1 do in these assays?
Peg3 promoter: 49; CF NFkB block: 81*; HIF-2a block: -10; KKLEB tox: -44; C8 TRAIL sens: 18; CF NFkB conf: 82*

How did Cc1ccc(Cl)cc1-c1cc(C(=O)NCc2cc(C(F)(F)F)cc(C(F)(F)F)c2)[nH]n1 do in these assays?
Peg3 promoter: 40; CF NFkB block: 59*; HIF-2a block: -29; KKLEB tox: -31; C8 TRAIL sens: 17; CF NFkB conf: 63*

What do the screens show for `CCOC(=O)N1C(=O)[C@](c2ccc(Cl)cc2)(C(C)C)N1C(=O)OCC`?
Peg3 promoter: 68*; CF NFkB block: 51*; HIF-2a block: 26; KKLEB tox: -6; C8 TRAIL sens: 15; CF NFkB conf: 9

What do the screens show for `Cc1ccccc1S(=O)(=O)Cc1ccc(C(=O)N2CCN(c3cccc(C)c3C)CC2)o1`?
Peg3 promoter: 70*; CF NFkB block: 68*; HIF-2a block: 10; PPC-1+TRAIL kill: 23; KKLEB tox: -24; C8 TRAIL sens: 23; CF NFkB conf: 63*

Results for NC1(C(=O)O)CSSC1 ?
Peg3 promoter: 82*; CF NFkB block: 62*; HIF-2a block: -122; KKLEB tox: 3; C8 TRAIL sens: 12; CF NFkB conf: 57*

What do the screens show for `CCOc1ccc(S(=O)(=O)NCCC(=O)N(C)CC(=O)Nc2ccc(N3CCOCC3)cc2)cc1`?
Peg3 promoter: 5; CF NFkB block: -15; HIF-2a block: 0; KKLEB tox: -1; C8 TRAIL sens: 16
